VDR inhibitor – vitamin D3 receptor (human) inhibition; P11473; VDR-SRC2-3 peptide fluorescence polarization, 2 h; Potency, µM, actives largely listed as inhibitors; 0.93% of 400,000 active; AID 504847
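After 23 nl compound addition and a short centrifugation, plates sat for 2 hours at ambient temperature; polarization of fluorescence then indicated loss of VDR binding to peptide SRC2-3.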
TDP1 cell noCPT – qHTS for Inhibitors of human tyrosyl-DNA phosphodiesterase 1 (TDP1): qHTS in cells in absence of CPT; Potency, µM (doses to about 46.2 µM), most hits filed as inhibitors; DT40 Tdp1-/- hTDP1 cells, no CPT, ATP luminescence, 48 h; AID 686978, 2013; 15% of 420,000 active; note: nearly all actives have a fitted effect of over 55% in size
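DT40 Tdp1-/-;hTDP1 cells, no CPT (DMSO vehicle only), 400 cells/well; compounds pin-transferred; ≥48 hr, 37 °C; CellTiter-Glo 30 min RT dark, luminescence read.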
DT40 TDP1 CPT – DT40-hTDP1 cell growth loss with CPT; chicken DT40 Tdp1-/-;hTDP1 cells + 20 nM CPT, ATP luminescence, 48 h; 12% of 420,000 active; AID 686979; Potency, µM (top dose mostly 46.2 µM), most hits filed as inhibitors; note: nearly all actives have a fitted effect of over 55% in size
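Chicken DT40 Tdp1-/- cells complemented with human TDP1, 400 cells/well, exposed to compounds plus 20 nM camptothecin for at least 48 h at 37 C; viability read as ATP content by CellTiter-Glo luminescence.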
KAT2A inh – blocks human GCN5L2 histone acetyltransferase | Q92830 | AID 504327 | 0.21% of 390,000 active | GCN5L2 HAT assay, ThioGlo1 CoA-SH fluorescence | Potency, µM (doses to about 58.9 µM), usual class: inhibitors
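ThioGlo1-coupled HAT assay: 20nM GCN5L2, 70uM acetyl-CoA, 75uM H3(1-25) peptide, pH 7.5. Fluorescence read at 340/540nm at start and after 20 min at room temperature.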
PLK1 PBD inh – blocks phosphopeptide binding to human PLK1 polo-box domain | P53350 | Plk1 PBD binding of FITC phosphopeptide, fluorescence polarization | Potency, µM, actives largely listed as inhibitors | 2.8% of 360,000 active; note: series mostly up to about 57 µM; nearly all actives have a fitted effect of over 65% in size
Target sequence (P53350 whole entry, looked up, the tested form may be a part): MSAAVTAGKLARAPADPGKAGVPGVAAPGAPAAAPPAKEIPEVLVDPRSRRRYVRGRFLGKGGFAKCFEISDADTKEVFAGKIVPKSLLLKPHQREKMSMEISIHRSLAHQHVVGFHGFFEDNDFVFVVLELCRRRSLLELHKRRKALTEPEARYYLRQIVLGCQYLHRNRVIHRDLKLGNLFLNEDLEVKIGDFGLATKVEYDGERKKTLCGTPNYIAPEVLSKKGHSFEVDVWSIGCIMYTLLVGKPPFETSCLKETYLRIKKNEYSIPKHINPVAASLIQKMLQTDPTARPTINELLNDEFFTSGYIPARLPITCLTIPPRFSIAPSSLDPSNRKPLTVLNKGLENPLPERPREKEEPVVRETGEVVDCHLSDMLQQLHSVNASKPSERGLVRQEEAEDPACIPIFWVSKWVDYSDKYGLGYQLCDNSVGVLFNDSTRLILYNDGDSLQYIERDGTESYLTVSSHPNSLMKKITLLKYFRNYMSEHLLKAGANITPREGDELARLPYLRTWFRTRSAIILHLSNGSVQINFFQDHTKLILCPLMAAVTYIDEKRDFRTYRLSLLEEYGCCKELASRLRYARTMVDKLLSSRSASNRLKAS
TDP1 block – TDP1 (human) enzyme inhibition; 0.28% of 350,000 active; Q9NUW8; Potency, µM (series often up to 130 µM), most hits filed as inhibitors; recombinant TDP1, AlphaScreen DNA substrate cleavage; note: nearly all actives have a fitted effect of over 40% in size
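Signal: AlphaScreen proximity between streptavidin donor and anti-FITC acceptor beads on intact substrate. Reaction: Tdp1 1 nM, substrate 15 nM final, 5 min RT after 15 min compound preincubation.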
Numbers stand for hits; i = inactive; ? = inconclusive; nt = no result given; [ ] = remark or other dose. Shown are actives, neighbours in structure and some others; about 18% of the full set was active somewhere. Calls come from the whole dose curve; as a rule, active = well fitted curve in the direction sought with a large enough effect; inconclusive = small, poorly fitted or top-dose-only effect, or another doubt; inactive = no such curve, though single readings can be large; an effect the other way counts as inactive or inconclusive.

SMILES	VDR inhibitor	TDP1 cell noCPT	DT40 TDP1 CPT	KAT2A inh	PLK1 PBD inh	TDP1 block
COc1ccccc1OCCC(=O)OCC(=O)c1[nH]c(C)c(C(C)=O)c1C	i	?	?	i	i	i
COc1cccc(NC(=O)N(Cc2c[nH]c3ccccc23)C2CCCCC2)c1	i	18.4µM	8.2µM	i	nt	i
CC1(C)CN(c2ccc(Br)cc2Br)C1=O	i	i	i	i	i	i
CC(=O)c1cc(-c2ccccc2)n(CC(=O)NC2CCCC2)c1C	i	i	i	i	i	i
CN(C)c1ccc(/C=C(\C#N)C(=O)c2ccccc2)cc1	i	i	i	i	i	i
N#C/C(=N\Nc1ccc(S(=O)(=O)N2CCOCC2)cc1)C(N)=S	i	?	?	i	?	i
Cn1c(N)c(C(=O)COC(=O)C2(c3ccccc3F)CCCC2)c(=O)n(C)c1=O	i	?	?	i	i	i
Cc1ccc(S(=O)(=O)C(CNC(=O)C(=O)NCCc2ccc(F)cc2)c2cccs2)cc1 (stereo not drawn)	i	16µM	?	i	nt	i
COc1ccccc1NCC(=O)N/N=C/c1cccnc1	i	i	i	i	i	i
Cc1ccc(S(=O)(=O)N2CCCCC2CCNC(=O)C(=O)NCc2ccccc2)cc1 (stereo not drawn)	i	2.91µM	3.26µM	i	i	nt
O=C(Nc1ccc2nc(SCC(=O)N3CCOCC3)sc2c1)c1cccc(Br)c1	i	8.2µM	13µM	i	nt	i
Cc1cc(C)n(-c2ccc(C(=O)N3CCc4c(cnc(C)c4CNC(=O)c4ccccc4F)C3)cc2)n1	nt	i	i[9.04 µM]	nt	nt	nt
Cc1cc(C)c(/C=N/NC(=O)c2nnn(-c3nonc3N)c2CN2CCC(C)CC2)c(C)c1	i	20.6µM	?	i	i	i
COC(=O)C1=C(C(=O)OC)[C@@H]2N(Cc3ccccc3)c3ccccc3[C@@]23C[C@@H](C(=O)OC)N(S(=O)(=O)c2ccc4c(c2)OCCN4C)C3=N1	nt	nt	nt	nt	nt	i[21 µM]
O=C(Nc1cccc(Cl)c1)Nc1ccccc1C(=O)NCc1ccco1	i	18.4µM	18.4µM	i	i	i
C#CCCCO/N=C1/C[C@@H](O)[C@@H](O)[C@@H]2[C@@H]3C(=O)N(c4cccc(Oc5ccccc5)c4)C(=O)[C@H]3CC[C@H]12	nt	nt	nt	nt	nt	i[21 µM]
O=C(c1ccc(CN2CCc3ccccc3C2)cc1)N1CCN(c2ccccc2)CC1	i	?	13µM	i	i	i
CS(=O)(=O)N(CC(=O)Nc1ccccc1C(=O)NCc1ccco1)c1ccc2c(c1)OCCO2	i	?	18.4µM	i	i	i
Cc1[nH]c2ccccc2c1C(c1ccncc1)N1CCCCC1 (stereo not drawn)	i	16µM	13µM	i	?	i
Cc1c(CCC(=O)NCc2ccc(F)cc2)c(=O)oc2cc(O)ccc12	i	i	i	?	nt	i
COc1cccc(Cn2c(=O)c(-c3ccccc3)nc3cnc(N4CCNCC4)nc32)c1	?	?	?	i	nt	nt
N#C/C(=C\c1ccc(N2CCCCC2)o1)C(=O)Nc1cccc(Br)c1	?	7.31µM	?	i	i	i
Fc1cccc(Cl)c1/C=N/n1c(-c2cccnc2)n[nH]c1=S	i	i	?	i	17µM	i
CC1(C)CC(=O)C2=C(C1)OC1=C(C(=O)CC(C)(C)C1)C2c1ccc(O)c([N+](=O)[O-])c1	i	i	?	i	i	i
COc1ccccc1NS(=O)(=O)c1cc(NC(=O)c2cc(F)c(F)c(F)c2F)ccc1N1CCOCC1	i	16µM	?	i	i	i
Cn1c(=O)c([N+](=O)[O-])c(Cl)c2ccccc21	18µM	4.6µM	2.6µM	i	?	i
O=C(CSc1nnc2scc(-c3ccccc3)n12)Nc1ccc(Cl)cc1	i	?	i	i	nt	nt
COc1ccc(N/C=C(\C#N)S(=O)(=O)c2ccc(Cl)cc2)c(OC)c1	i	i	i	i	i	nt
OCCN1CCN(c2ncnc3c2ncn3[C@H]2CN(Cc3ccc(F)cc3)C[C@@H](CO)O2)CC1	nt	?	?	nt	i	nt
O=c1c2ccccc2nc2n1-c1ccccc1CCC2	i	16.4µM	?	i	i	i
